The whole screen tested about 39,000 compounds, of which about 3,300 (8.5%) were called active. The entries come from a sample that favours actives as a whole.
tested on: HepG2; test: cytotoxicity call (relative viability < 0.9); conditions: 10 µM

Compound | cytotoxicity call
COc1cc2c(cc1OC)C(=O)NCC2 | active
C[C@@H]1CCCCO[C@@H](CN(C)CC2CCCCC2)[C@@H](C)CN([C@@H](C)CO)C(=O)c2cc(NS(=O)(=O)c3ccc(Cl)cc3)ccc2O1 | active
C[C@H]1CN([C@@H](C)CO)C(=O)c2cc(C#Cc3ccccc3F)cnc2O[C@H]1CN(C)S(=O)(=O)c1ccccc1F | inactive
O=C(C[C@@H]1CC[C@H](NC(=O)Nc2ccc3c(c2)OCO3)[C@@H](CO)O1)NCCCN1CCOCC1 | inactive
C[C@H](CO)N1C[C@H](C)[C@H](CN(C)Cc2ccc(C(=O)Nc3ccccc3N)cc2)Oc2ccc(NS(=O)(=O)c3cn(C)cn3)cc2CC1=O | inactive
COc1ccc(C(=O)Nc2ccc3c(c2)C(=O)N(C)[C@H]2CC[C@H](CC(=O)NCC4CC4)O[C@H]2CO3)cc1 | inactive
OCC1c2ccccc2-c2ccccc21 | inactive
CNC(=O)C[C@@H]1CC[C@@H]2[C@H](COC[C@H](O)CN2C(=O)c2ccc3c(c2)OCO3)O1 | inactive
C[C@H]1CN([C@@H](C)CO)C(=O)c2cccc(NS(=O)(=O)c3ccc(Cl)cc3)c2O[C@H]1CN(C)Cc1ccc(-c2ccccc2)cc1 | inactive
COc1ccc(NC(=O)N(C)C[C@@H]2OCCCC[C@H](C)Oc3ccc(NC(=O)c4ccccc4)cc3C(=O)N([C@H](C)CO)C[C@H]2C)cc1 | inactive
C[C@H](CO)N1C[C@H](C)[C@@H](CN(C)S(=O)(=O)c2cn(C)cn2)Oc2ccc(NC(=O)c3ccncc3)cc2C1=O | inactive
COc1cc2nc(N3CCN(C(=O)C4COc5ccccc5O4)CC3)nc(N)c2cc1OC.CS(=O)(=O)O (centres undefined) | inactive
COc1cc2c(cc1-c1coc3c4c(ccc3c1=O)OC(C)(C)CC4)OCO2 | inactive
C[C@H](CO)N1C[C@H](C)[C@@H](CN(C)Cc2ccc(Cl)c(Cl)c2)Oc2ccc(NC(=O)CCCCCC(=O)Nc3ccccc3N)cc2CC1=O | inactive
C[C@@H]1CN([C@H](C)CO)C(=O)c2cc(NC(=O)Nc3ccccc3)ccc2O[C@H]1CN(C)S(=O)(=O)c1cn(C)cn1 | active
C[C@@H]1CN([C@@H](C)CO)C(=O)c2cc(C#Cc3ccccc3F)cnc2O[C@@H]1CN(C)S(=O)(=O)c1ccccc1 | inactive
COc1ccc(S(=O)(=O)N2C[C@@H](O)COC[C@H]3O[C@@H](CC(=O)NCCN4CCCCC4)CC[C@@H]32)cc1 | inactive
CON=C(C(=O)NC1C(=O)N2C(C(=O)[O-])=C(CSc3nc(=O)c([O-])nn3C)CSC12)c1csc(N)n1.O.O.O.[Na+].[Na+] (centres undefined) | inactive
CN1CCN(C(=O)C[C@H]2CC[C@H]3[C@@H](COC[C@H](O)CN3C(=O)Nc3ccc4c(c3)OCO4)O2)CC1 | inactive
C[C@H](CO)N1C[C@H](C)[C@@H](CN(C)S(=O)(=O)c2ccccc2)Oc2ccc(NS(=O)(=O)c3ccccc3)cc2C1=O | inactive
CCS(=O)(=O)NCC[C@H]1CC[C@H](NC(=O)Cc2ccccn2)[C@@H](CO)O1 | inactive
C[C@@H]1CCCCO[C@@H](CN(C)Cc2ccccc2)[C@H](C)CN([C@@H](C)CO)C(=O)c2cc(NC(=O)Nc3cccc4ccccc34)ccc2O1 | inactive
C[C@H](CO)N1C[C@H](C)[C@@H](CN(C)C(=O)CCC(F)(F)F)OCCCC[C@H](C)Oc2ccc(NC(=O)c3ccccc3)cc2C1=O | inactive

Compound | cytotoxicity call
CN(c1ncccc1CNc1nc(Nc2ccc3c(c2)CC(=O)N3)ncc1C(F)(F)F)S(C)(=O)=O | active
C[C@H]1CCCCO[C@H](CN(C)Cc2ccc(C(=O)O)cc2)[C@@H](C)CN([C@@H](C)CO)C(=O)c2cc(NS(=O)(=O)c3ccccc3)ccc2O1 | inactive
O=C(Nc1ccc(-c2nc3ccc(NC(=O)c4ccccc4[N+](=O)[O-])cc3[nH]2)cc1)c1ccccc1[N+](=O)[O-] | active
C[C@@H]1CN([C@H](C)CO)C(=O)c2cc(NS(=O)(=O)c3ccccc3)ccc2O[C@@H](C)CCCCO[C@H]1CN(C)Cc1ccc(Cl)c(Cl)c1 | inactive
C[C@@H]1CN([C@H](C)CO)C(=O)c2cc(NS(=O)(=O)c3ccc(F)cc3)ccc2O[C@@H]1CN(C)S(C)(=O)=O | inactive
C[C@@H]1CN([C@@H](C)CO)C(=O)Cc2cc(NC(=O)Nc3ccc(C(F)(F)F)cc3)ccc2O[C@H]1CN(C)C(=O)Nc1cccc2ccccc12 | inactive
C[C@@H]1CN([C@H](C)CO)C(=O)c2c(c3ccccc3n2C)-c2ccccc2CO[C@H]1CN(C)Cc1ccc(C(F)(F)F)cc1 | active
COc1ccc2c3c(n(c2c1)C)[C@@H](CO)N(Cc1cc(cc(c1)OC)OC)C[C@]13CN(C1)S(=O)(=O)c1cn(cn1)C | inactive
C[C@H]1CN([C@@H](C)CO)C(=O)c2cc(C3=CCCC3)cnc2O[C@@H]1CN(C)S(=O)(=O)c1cn(C)cn1 | inactive
C[C@@H]1CN([C@H](C)CO)C(=O)c2cc(NC(=O)c3ccccc3)ccc2O[C@@H](C)CCCCO[C@H]1CN(C)C(=O)CCC(F)(F)F | inactive
C[C@H]1CN([C@@H](C)CO)C(=O)c2cccc(NC(=O)NC3CCCCC3)c2O[C@@H]1CN(C)C(=O)Nc1ccc(C(F)(F)F)cc1 | inactive
Cc1ccc(S(=O)(=O)N(C)C[C@H]2Oc3ccc(NS(=O)(=O)c4c(C)noc4C)cc3C(=O)N([C@@H](C)CO)C[C@H]2C)cc1 | inactive
C[C@@H]1CCCCO[C@H](CN(C)S(=O)(=O)c2ccccc2)[C@H](C)CN([C@@H](C)CO)C(=O)c2cc(NC(=O)Nc3ccc(F)cc3)ccc2O1 | active
C=CCOC(=O)[C@@H]1[C@H]2C(=O)O[C@H](c3ccccc3)[C@H](c3ccccc3)N2[C@H](c2ccc(OCCOC(=O)[C@H]3C[C@H]4C(=O)NCC(=O)N4[C@H]3c3ccc(O)cc3)cc2)[C@@]12C(=O)Nc1ccc(I)cc12 | inactive
C[C@H](CO)N1C[C@H](C)[C@@H](CN(C)C(=O)Cc2ccncc2)Oc2cc(-c3cncnc3)ccc2S1(=O)=O | inactive
CC(=O)O[C@H](C[C@H](O)[C@@](C)(CCC=C(C)C)O[C@H]1O[C@@H](CO)[C@@H](O)[C@@H](O)[C@@H]1O)/C(C)=C/COC[C@@H](O)[C@@H](O)[C@@H](O)[C@@H](O)CO | inactive
CN(C)CC(=O)N[C@H]1CC[C@H](CC(=O)NCCN2CCCCC2)O[C@H]1CO | inactive
C[C@H](CO)N1C[C@H](C)[C@@H](CN(C)Cc2ccc(Cl)c(Cl)c2)Oc2ccc(NC(=O)Cc3cn(C)c4ccccc34)cc2C1=O | inactive
C=CCC[C@@H](Cc1ccc(F)cc1)C(=O)O[C@H](CNC(=O)[C@@H](CC=C)CC(=O)N(CCO)Cc1ccccc1)c1ccccc1 | inactive
C[C@@H]1CCCCO[C@H](CN(C)C(=O)Nc2ccccc2)[C@H](C)CN([C@@H](C)CO)C(=O)c2cc(NS(=O)(=O)c3ccc(Cl)cc3)ccc2O1 | inactive
CCCNC(=O)Nc1ccc2c(c1)C(=O)N(C)C[C@@H](OC)[C@@H](C)CN(C(=O)C1CCOCC1)[C@@H](C)CO2 | inactive
CC=CCC(C)C(O)C1C(=O)NC(CC)C(=O)N(C)CC(=O)N(C)C(CC(C)C)C(=O)NC(C(C)C)C(=O)N(C)C(CC(C)C)C(=O)NC(C)C(=O)NC(C)C(=O)N(C)C(CC(C)C)C(=O)N(C)C(CC(C)C)C(=O)N(C)C(C(C)C)C(=O)N1C (centres undefined) | active
C[C@@H]1CN([C@H](C)CO)C(=O)Cc2cc(NC(=O)NC3CCCCC3)ccc2O[C@@H]1CN(C)C(=O)Nc1ccc(C(F)(F)F)cc1 | inactive

Compound | cytotoxicity call
C[C@@H]1CCCCO[C@H](CN(C)S(=O)(=O)c2ccccc2)[C@@H](C)CN([C@@H](C)CO)C(=O)c2cc(NS(=O)(=O)c3cn(C)cn3)ccc2O1 | inactive
C[C@H](CO)N1C[C@H](C)[C@@H](CN(C)C(=O)c2cnccn2)Oc2ncc(-c3cccc(C#N)c3)cc2C1=O | inactive
COc1ccc(S(=O)(=O)N(C)C[C@@H]2OCCCC[C@@H](C)Oc3ccc(NC(=O)Nc4ccc(F)cc4)cc3C(=O)N([C@@H](C)CO)C[C@@H]2C)cc1 | inactive
Nc1ccn([C@@H]2O[C@H](CO)[C@@H](O)C2(F)F)c(=O)n1 | inactive
C=CCN1C(=O)[C@]2(O[C@H](CCn3cc([C@H](O)c4ccccc4)nn3)[C@@H]([Si](C)(C)c3ccc(OC)cc3)[C@@H]2C)c2cc(N3C(=O)c4cccc5cccc3c45)ccc21 | inactive
O=C(C[C@@H]1C=C[C@@H](NC(=O)Nc2ccc3c(c2)OCO3)[C@@H](CO)O1)NCCCN1CCOCC1 | inactive
C[C@@H]1CN([C@H](C)CO)C(=O)c2cc(NC(=O)Nc3ccccc3)ccc2O[C@@H](C)CCCCO[C@@H]1CN(C)Cc1ccc2c(c1)OCO2 | inactive
COc1ccc(NC(=O)Nc2ccc3c(c2)C(=O)N([C@H](C)CO)C[C@H](C)[C@H](CN(C)C(=O)Nc2ccc4c(c2)OCO4)OCCCC[C@@H](C)O3)cc1 | inactive
C[C@H]1CN([C@@H](C)CO)C(=O)c2cccc(NC(=O)Nc3cccc4ccccc34)c2O[C@@H]1CN(C)S(=O)(=O)c1ccc(F)cc1 | active
C[C@H](CO)N1C[C@H](C)[C@@H](CN(C)Cc2ccccc2)OCCCC[C@H](C)Oc2ccc(NC(=O)Nc3ccc(F)cc3)cc2C1=O | active
CO[C@H]1C[C@H](O[C@@H]2/C(C)=C/C[C@@H]3C[C@@H](C[C@]4(CC[C@H](C)[C@@H](C5CCCCC5)O4)O3)OC(=O)[C@@H]3C=C(C)/C(=N/O)[C@H]4OC/C(=C\C=C\[C@@H]2C)[C@]43O)O[C@@H](C)[C@@H]1O | active
C[C@@H]1CCCCO[C@@H](CN(C)Cc2ccc(Cl)c(Cl)c2)[C@H](C)CN([C@H](C)CO)C(=O)c2cc(NC(=O)C3CCCCC3)ccc2O1 | active
COc1ccc(NC(=O)Nc2ccc3c(c2)C(=O)N([C@H](C)CO)C[C@H](C)[C@@H](CN(C)Cc2ccc4c(c2)OCO4)OCCCC[C@H](C)O3)cc1 | inactive
COc1cccc(CNC(=O)C[C@@H]2C=C[C@H](NC(=O)C3CCOCC3)[C@H](CO)O2)c1 | inactive
C[C@@H]1CCCCO[C@@H](CN(C)Cc2ccc(Cl)c(Cl)c2)[C@@H](C)CN([C@@H](C)CO)C(=O)c2cc(NC(=O)Nc3cccc4ccccc34)ccc2O1 | active
NCCCCCCNC(=O)[C@H]1C[C@H]2C(=O)N[C@@H](Cc3ccccc3)C(=O)N2[C@H]1c1cccc(OCCO)c1 | inactive
C[C@H]1CCCCO[C@@H](CN(C)Cc2ccncc2)[C@@H](C)CN([C@@H](C)CO)C(=O)c2cc(NC(=O)Nc3cccc4ccccc34)ccc2O1 | inactive
C[C@@H]1CN([C@@H](C)CO)C(=O)c2cc(NS(=O)(=O)c3cn(C)cn3)ccc2O[C@@H](C)CCCCO[C@@H]1CN(C)C(=O)CCCN(C)C | inactive
CN(C)CCc1cc(Br)c(OCCCNC(=O)/C=C/c2cc(Br)c(OCCN3CCCC3)c(Br)c2)c(Br)c1 | active
C[C@@H]1CCCCO[C@@H](CN(C)S(=O)(=O)c2cccs2)[C@@H](C)CN([C@H](C)CO)C(=O)c2cc(NC(=O)Nc3cccc4ccccc34)ccc2O1 | inactive
CN1CCN(Cc2ccc(NC(=O)Nc3ccc(Oc4cc(NC(=O)C5CC5)ncn4)cc3)cc2C(F)(F)F)CC1 | active
O=C(C[C@@H]1CC[C@H]2[C@@H](COC[C@@H](O)CN2C(=O)c2ccc3c(c2)OCO3)O1)NCCN1CCCCC1 | active
C[C@@H]1CCCCO[C@H](CN(C)Cc2ccccc2)[C@@H](C)CN([C@@H](C)CO)C(=O)c2cc(NC(=O)Nc3cccc4ccccc34)ccc2O1 | active

— the antibiotic and cytotoxicity screens of Wong et al. (2023)
